# Test results as given in ChEMBL document CHEMBL3988442, “University of Dundee, Small-Polar-MMV Screening Library” (2021).
# Out of some 48,000 compounds screened, about 13,000 (27%) showed an effect of 50% or more. This is one part of the list.
# System: Wolbachia pipientis
# Test: Anti-Wolbachia Cell-Based Screen
# Type: functional
# Design: scale not given: in the data most compounds retested in dose-response had high values
# Details: 5 µM
row,SMILES,Percent Effect [%]
1,COc1cccc(S(=O)(=O)NC(=O)COC2CCCCC2)c1,79.48
2,CN1C(=O)CCCC12CCCN(C(=O)c1cc(F)cc(F)c1)C2 (stereo not given),108.3
3,CS(=O)(=O)N1CCCC12CCCN(S(=O)(=O)c1cccc(F)c1)C2 (stereo not given),85.55
4,O=C(NCC1CCS(=O)(=O)C1)c1ccc2cccc(Cl)c2n1 (stereo not given),-11.54
5,Cc1ccc(CNC(=O)CN(CCC(N)=O)c2ccc(F)cc2)cc1,105.8
6,CCc1nc(CN2CCCN(c3ncnc4ccccc34)CC2)no1,29.73
7,COCCN1CCCC2(CCN(c3cccc(C(F)(F)F)n3)C2)C1=O (stereo not given),-1.331
8,CCCNC(=O)Nc1ccc2c(c1)N(S(=O)(=O)CC)CC2,85.58
9,COCc1nc(-c2ccc(S(=O)(=O)N3CCCC3)cc2)cs1,-8.912
10,CNC(=O)[C@@H](c1ccccc1F)N1CCC[C@H]1C(=O)NC1CCOCC1.Cl,3.155
11,Cc1cnn(C2CCCN(C(=O)c3sccc3C#N)C2)c1 (stereo not given),1.519
12,Cn1cc(C(NCc2ccc(F)cc2)c2cccc(F)c2)cn1 (stereo not given),-2.157
13,O=C(NC1CCCC1)[C@H]1CC[C@@H]2[C@@H](CCN2c2ncc(F)cn2)O1.O=C(O)C(F)(F)F,6.364
14,Cc1nn(C)c(C)c1C1CCCN1C(=O)CCc1ccco1 (stereo not given),103
15,CC(=O)N1CCC[C@H]1C(=O)NCCOc1cccc(Cl)c1,1.208
16,CN1C[C@@H](n2cnc(-c3ccccc3)c2-c2nccn2C)C[C@H]1C(=O)O,-7.865
17,c1ccc2oc(C3CCN(Cc4ncon4)CC3)nc2c1,-12.07
18,O=C(c1cnc[nH]1)N1CCC(Oc2cccnc2)CC1,-5.216
19,CC(C)c1nn(C)c(N(C)C)c1CNCC(O)c1cccc(F)c1 (stereo not given),133.5
20,COc1cccc(CN2CCC3(CC2)CCN(c2ncccn2)C3)c1.O=C(O)C(F)(F)F.O=C(O)C(F)(F)F,13.94
21,CCCC1C=CCN1C(=O)c1cc(COc2ccccc2)[nH]n1 (stereo not given),130
22,Cc1cnn(CC2CCCCN2C(=O)c2cc(C(N)=O)cs2)c1 (stereo not given),3.915
23,CCN1CCOC(CNCc2cccc(OCc3ccccn3)c2)C1 (stereo not given),99.3
24,C[C@@H](CO)NC(=O)c1ccc2nc(NS(C)(=O)=O)sc2c1,93.82
25,c1coc(-c2nc(CN3CCOC(Cn4cccn4)C3)cs2)c1 (stereo not given),16.31

row,SMILES,Percent Effect [%]
1,O=C(Nc1nnc(C2CC2)s1)NC1CCN(Cc2ccccc2)C1 (stereo not given),-1.377
2,CCn1nc(C)c(CN(CCOC)C(=O)c2ccccc2N(C)C)c1C,-7.863
3,CCOc1ccc(C(=O)N2CCCCC2Cn2nc(C)cc2C)cn1 (stereo not given),118.2
4,CCNC(=O)NC[C@H]1Cn2c(-c3ccccc3)cnc2CO1,-18.82
5,COCCN1CCCC(O)(CN2CCCN(c3ncccn3)CC2)C1=O (stereo not given),-4.112
6,COc1ccc(-c2nc(CN3CCCC3Cn3cccn3)no2)cc1 (stereo not given),1.848
7,O=C(C1CC(=O)N(c2ccccc2Br)C1)N1CCN(CC(F)(F)F)CC1 (stereo not given),5.588
8,Cc1csc(C2CCCCN2C(=O)c2c[nH]c(C)n2)n1 (stereo not given),62.15
9,N#Cc1ccnc(N2CCN(CC(O)c3ccccc3)CC2)c1 (stereo not given),-34.32
10,Cc1cnn(C2CCCN(C(=O)c3sccc3-n3cnnn3)C2)c1 (stereo not given),-13.25
11,CN(C)CCN1CCOCC2(CCCN(C(=O)c3ccccc3)C2)C1.O=C(O)C(F)(F)F.O=C(O)C(F)(F)F (stereo not given),-4.449
12,CN1C(=O)CO[C@H]2CN(C(=O)Nc3ccc(F)cc3)C[C@H]21,-3.92
13,CCc1nsc(N2CCCN(C(=O)c3ccc(OC)cc3)CC2)n1,4.92
14,Cc1ccc(OCCN(C)Cc2ccc(S(=O)(=O)N(C)C)o2)cc1,101.9
15,NC(=O)c1csc(C(=O)N2CCCCC2Cn2cccn2)c1 (stereo not given),-5.921
16,CCNc1ncc(CN2C[C@@H](C(=O)O)[C@H](C3CC3)C2)cn1,-13.99
17,CCn1cnnc1CNC(=O)NCC(C(C)C)N1CCOCC1 (stereo not given),-2.117
18,OC[C@H]1CN(Cc2c(Cl)cncc2Cl)C[C@H]1CN1CCOCC1,11.24
19,CS(=O)(=O)N1C[C@@H]2CC[C@H](C1)N(CCC(=O)NCc1ccccc1F)C2,-8.664
20,c1csc(-c2nc(CN3CCOC(Cn4cccn4)C3)cs2)c1 (stereo not given),96.48
21,CN(C)c1cc2c(nn1)CCN(C(=O)C1CCc3ccccc31)C2 (stereo not given),-4.6
22,O=C(O)C(F)(F)F.O=C1C[C@H]2[C@@H](CCN2C(=O)c2ccccc2)N1CCN1CCOCC1,-5.805
23,Cc1cnn(CC2CCCN2CC(=O)Nc2cc(C(C)C)no2)c1 (stereo not given),129.6
24,CN1[C@@H](c2ccccc2)[C@@H](C(=O)NCC2CCOCC2)C[C@@]1(C)C(=O)O,-0.5583
25,CSc1nnc(CNC(=O)Nc2ccccc2Br)n1C,152.8

row,SMILES,Percent Effect [%]
1,COCCCN(CCOC)Cc1nc2c(cnn2C)c(=O)[nH]1,93.22
2,Cc1cccc(C)c1OC1CN(C(=O)C2CCCN(C(=O)N(C)C)C2)C1 (stereo not given),-13.19
3,Cc1nc(-c2ccsc2)ccc1C(=O)O,-6.285
4,COc1ccc(C)cc1C(C(=O)O)N1CCN(Cc2ccccn2)CC1 (stereo not given),-8.065
5,O=C(CN1CCS(=O)(=O)CC1)NC1CCOc2ccccc21 (stereo not given),5.265
6,COc1ncccc1C(=O)NCC1Cc2ccccc2O1 (stereo not given),13.43
7,CCOC(=O)N1CCN(C(=O)c2ccc3ccn(C)c3c2)CC1,0.8286
8,CCCc1nnnn1Cc1cn2c(C)cccc2n1,-18.43
9,O=C(NCCN1CCNCC1)c1c(O)c2ccccc2[nH]c1=O,23.98
10,COc1ccc(C(=O)N2CC[C@](C)(O)[C@H](C)C2)cc1N1CCOCC1,0.3479
11,CN1CCCc2cc(CNC(=O)c3cccnc3O)ccc21,90.33
12,CC(C)(C)Cc1nnc(NCc2ccsc2)o1,-6.79
13,c1cc(CCN2CCCC2CN2CCCCC2)ccn1 (stereo not given),39.01
14,Cc1ccc(C(=O)N2CCCC(CNS(=O)(=O)C(C)C)C2)cc1 (stereo not given),-19.42
15,CCCc1nc(CN(CC)C(=O)c2ccc(OC)c(OC)c2)no1,-5.69
16,Cc1cc(C)n(CC2CCCN2C(=O)c2cnn(C)c2C2CC2)n1 (stereo not given),-2.201
17,Cl.O=C(NC1CCCC1)C1(Cc2cc(C3CCOC3)no2)CCNCC1 (stereo not given),131.3
18,Cn1nc(C(C)(C)C)cc1NC(=O)Cn1ccccc1=O,13.92
19,CC(=O)N(C)Cc1ncn2c1CN(C(=O)C1CCCO1)CCC2 (stereo not given),106.4
20,Cc1noc(C)c1CCCNC(=O)C1CCN(C(=O)C2CCC2)CC1,9.148
21,CN(C)c1cc(CNC(=O)c2ccc(=O)[nH]n2)ccn1,0.8371
22,Cc1cccc(-c2noc([C@@H]3C[C@@H](O)CN3C3CCOCC3)n2)c1,-7.928
23,Cc1c(C2NC3(CCCC3)C(=O)N2CC2CC2)cc(C#N)n1C (stereo not given),-11.2
24,Cc1noc([C@@H]2C[C@@H]3CCN(c4nnc(C)s4)C[C@H]3O2)n1.O=C(O)C(F)(F)F,122.4
25,O=C(NC1CC2(CCN(CCO)CC2)c2ccccc21)c1ccncc1.O=C(O)C(F)(F)F.O=C(O)C(F)(F)F (stereo not given),-8.101
